Test results from the OligoGym collection.

Legend:
Experiment in all cases: pooled miR-30 sensor sort-seq; sequence = guide strand
Settings in all cases: shRNA
[1] = biological target: CPEB3
[2] = biological target: CPD
[3] = biological target: CPNE5
[4] = biological target: CRB1
[5] = biological target: CRB3
[6] = biological target: CREB5
[7] = biological target: CRTAM
[8] = biological target: CSGALNACT1
[9] = biological target: CSH1
[10] = biological target: CTBP2
[11] = biological target: CT47A1
Further: reference of the scale not given here.

Question: How did the sensor-assay potency score (higher = more potent) [1] turn out when TTTGAAAACAAACTATAGCTTG was run?
Answer: The sensor-assay potency score (higher = more potent) was -0.549.

Question: Which sensor-assay potency score (higher = more potent) [1] does the source give for TAGTCTTGCAATCATTGTGTGT here?
Answer: The sensor-assay potency score (higher = more potent) was -0.635.

Question: How did the sensor-assay potency score (higher = more potent) [2] turn out when TTGTTTGTACCTTTATTCCTTC was run?
Answer: Its sensor-assay potency score (higher = more potent) is -0.441.

Question: Which sensor-assay potency score (higher = more potent) [3] does the source give for TTGCATCGTACTGAGTTCGAGA here?
Answer: The sensor-assay potency score (higher = more potent) was -0.62.

Question: For TAGTGTTATGAACCAAATCTGT, which sensor-assay potency score (higher = more potent) [2] is on record?
Answer: The sensor-assay potency score (higher = more potent) was -0.534.

Question: TTTAATTGATATCCTAGCCTGA was tested. Which sensor-assay potency score (higher = more potent) [1] did it give?
Answer: The sensor-assay potency score (higher = more potent) was 0.351.

Question: Which sensor-assay potency score (higher = more potent) [2] does the source give for TAGCAGTTGATACAGCCTCTGT here?
Answer: The sensor-assay potency score (higher = more potent) was -1.16.

Question: Which sensor-assay potency score (higher = more potent) [3] does the source give for TTCTTGTCCAGCTTGTTGGCAC here?
Answer: Its sensor-assay potency score (higher = more potent) is -0.22.

Question: For TTATATTGTCAATAGCTCTGTC, which sensor-assay potency score (higher = more potent) [4] is on record?
Answer: The sensor-assay potency score (higher = more potent) was 0.532.

Question: Which sensor-assay potency score (higher = more potent) [3] does the source give for TTGGTCTGCGCCATGTCCGAGA here?
Answer: Its sensor-assay potency score (higher = more potent) is -1.04.

Question: How did the sensor-assay potency score (higher = more potent) [4] turn out when ATAAATATCTGTATTATCCTTC was run?
Answer: The sensor-assay potency score (higher = more potent) was 0.756.

Question: TTGTCCAGGAGGTTCCTGCAGG was tested. Which sensor-assay potency score (higher = more potent) [3] did it give?
Answer: Its sensor-assay potency score (higher = more potent) is -0.916.

Question: For TTTGAGAAATTGCTCTTCCTGA, which sensor-assay potency score (higher = more potent) [4] is on record?
Answer: Its sensor-assay potency score (higher = more potent) is -0.258.

Question: How did the sensor-assay potency score (higher = more potent) [5] turn out when TTTGAAGTACCTTCTTCCCTGC was run?
Answer: Its sensor-assay potency score (higher = more potent) is 0.11.

Question: Which sensor-assay potency score (higher = more potent) [5] does the source give for TGGACGCAGGTTGCCATCGGAG here?
Answer: Its sensor-assay potency score (higher = more potent) is -1.88.

Question: For TAGATCAAAACGGAGGTTCTGC, which sensor-assay potency score (higher = more potent) [3] is on record?
Answer: Its sensor-assay potency score (higher = more potent) is -0.116.

Question: Which sensor-assay potency score (higher = more potent) [4] does the source give for TATTATTACATTTGCATCCCTT here?
Answer: Its sensor-assay potency score (higher = more potent) is -0.226.

Question: With TAACTGGTGGTGAACTCCCCAA as the sequence, how does the sensor-assay potency score (higher = more potent) [3] read?
Answer: Its sensor-assay potency score (higher = more potent) is -0.885.

Question: TTCAAATCCTTGAAGCACCGGC was tested. Which sensor-assay potency score (higher = more potent) [4] did it give?
Answer: The sensor-assay potency score (higher = more potent) was 0.589.

Question: TACACTTCTACAAGAAAGCTGT was tested. Which sensor-assay potency score (higher = more potent) [6] did it give?
Answer: Its sensor-assay potency score (higher = more potent) is 0.523.

Question: Which sensor-assay potency score (higher = more potent) [6] does the source give for TTATGTGTTAACAACAACTGTT here?
Answer: The sensor-assay potency score (higher = more potent) was -0.0254.

Question: For TTAAGTATAGCTTAGCTGCTGC, which sensor-assay potency score (higher = more potent) [6] is on record?
Answer: Its sensor-assay potency score (higher = more potent) is -0.267.

Question: TTACATCTTGGATACAGCCTTT was tested. Which sensor-assay potency score (higher = more potent) [4] did it give?
Answer: Its sensor-assay potency score (higher = more potent) is -0.193.

Question: How did the sensor-assay potency score (higher = more potent) [4] turn out when TTTATATTGTCAATAGCTCTGT was run?
Answer: The sensor-assay potency score (higher = more potent) was 0.0403.

Question: With TTGCAGAAGTGGTCTGTATTTG as the sequence, how does the sensor-assay potency score (higher = more potent) [5] read?
Answer: Its sensor-assay potency score (higher = more potent) is -1.49.

Question: TGCTCCTCGCTACTGGGCCGGT was tested. Which sensor-assay potency score (higher = more potent) [5] did it give?
Answer: Its sensor-assay potency score (higher = more potent) is -1.75.

Question: With TTGTCGATGACTTCGGTGCGCC as the sequence, how does the sensor-assay potency score (higher = more potent) [3] read?
Answer: Its sensor-assay potency score (higher = more potent) is -0.869.

Question: How did the sensor-assay potency score (higher = more potent) [6] turn out when TTTAAAAACAAGTAGATCCTAC was run?
Answer: Its sensor-assay potency score (higher = more potent) is 0.376.

Question: Which sensor-assay potency score (higher = more potent) [5] does the source give for ATGAAGGCAAAACAGTGCTATT here?
Answer: Its sensor-assay potency score (higher = more potent) is -1.64.

Question: Which sensor-assay potency score (higher = more potent) [6] does the source give for TTTAATGACAAACTCAACTTAC here?
Answer: The sensor-assay potency score (higher = more potent) was -0.383.

Question: With TCCGTCTGCCGCTTCTCCCGAA as the sequence, how does the sensor-assay potency score (higher = more potent) [5] read?
Answer: Its sensor-assay potency score (higher = more potent) is -1.23.

Question: TGGGAGAACTGCTCCTCGCTAC was tested. Which sensor-assay potency score (higher = more potent) [5] did it give?
Answer: Its sensor-assay potency score (higher = more potent) is -1.03.

Question: Which sensor-assay potency score (higher = more potent) [6] does the source give for TTGAACAATGTAATCTGTGTAG here?
Answer: The sensor-assay potency score (higher = more potent) was -0.458.

Question: TGTCTGAACAAGAACAATCATT was tested. Which sensor-assay potency score (higher = more potent) [4] did it give?
Answer: Its sensor-assay potency score (higher = more potent) is -1.04.

Question: With TATTCTCATTTGCAGAAGTGGT as the sequence, how does the sensor-assay potency score (higher = more potent) [5] read?
Answer: The sensor-assay potency score (higher = more potent) was -1.61.

Question: Which sensor-assay potency score (higher = more potent) [3] does the source give for TAGTGCTGGATGATCTCTCCGA here?
Answer: Its sensor-assay potency score (higher = more potent) is 0.148.

Question: TAGAACATTGTATTTGAACTGA was tested. Which sensor-assay potency score (higher = more potent) [6] did it give?
Answer: The sensor-assay potency score (higher = more potent) was -0.137.

Question: How did the sensor-assay potency score (higher = more potent) [3] turn out when TTCTTCATTTTCTTTTTCGGGT was run?
Answer: Its sensor-assay potency score (higher = more potent) is -0.414.

Question: How did the sensor-assay potency score (higher = more potent) [4] turn out when TTCATTGACGTCTTCTTCGCAG was run?
Answer: The sensor-assay potency score (higher = more potent) was 0.387.

Question: TTGAGGTCGATCTCACACTGGG was tested. Which sensor-assay potency score (higher = more potent) [4] did it give?
Answer: Its sensor-assay potency score (higher = more potent) is -0.294.

Question: Which sensor-assay potency score (higher = more potent) [5] does the source give for AAGACCACGATGATAGCAGTGA here?
Answer: The sensor-assay potency score (higher = more potent) was -0.0143.

Question: For TTGAAGAACATTCATTGACGTC, which sensor-assay potency score (higher = more potent) [4] is on record?
Answer: Its sensor-assay potency score (higher = more potent) is -0.696.

Question: Which sensor-assay potency score (higher = more potent) [3] does the source give for TTCTTCATGACCTCGGTCTTGT here?
Answer: Its sensor-assay potency score (higher = more potent) is 0.503.

Question: With ATAGCAGTGATGGCTTCTGGAC as the sequence, how does the sensor-assay potency score (higher = more potent) [5] read?
Answer: Its sensor-assay potency score (higher = more potent) is -1.45.

Question: With TTGCCATCGGAGCTGGAGCTGG as the sequence, how does the sensor-assay potency score (higher = more potent) [5] read?
Answer: Its sensor-assay potency score (higher = more potent) is -1.68.

Question: For TTCTCATTTGCAGAAGTGGTCT, which sensor-assay potency score (higher = more potent) [5] is on record?
Answer: The sensor-assay potency score (higher = more potent) was -0.965.

Question: Which sensor-assay potency score (higher = more potent) [4] does the source give for TTGGCTTTCACACCAATCCTTT here?
Answer: Its sensor-assay potency score (higher = more potent) is -1.07.

Question: With TTACTTGTAAGTTTATTGCTGC as the sequence, how does the sensor-assay potency score (higher = more potent) [6] read?
Answer: Its sensor-assay potency score (higher = more potent) is 0.486.

Question: Which sensor-assay potency score (higher = more potent) [7] does the source give for TTTTGCTTTCTGATAACTGAAG here?
Answer: The sensor-assay potency score (higher = more potent) was -1.15.

Question: Which sensor-assay potency score (higher = more potent) [8] does the source give for TATCTCGTGCCTGAACACCAGC here?
Answer: The sensor-assay potency score (higher = more potent) was -0.848.

Question: With TTGGACTGCATGCACATCTTGT as the sequence, how does the sensor-assay potency score (higher = more potent) [8] read?
Answer: The sensor-assay potency score (higher = more potent) was -0.464.

Question: TACTCGGGCACCTAGAAGCCAC was tested. Which sensor-assay potency score (higher = more potent) [9] did it give?
Answer: Its sensor-assay potency score (higher = more potent) is -1.13.

Question: Which sensor-assay potency score (higher = more potent) [10] does the source give for TTTCCTGCGTCGACTGCGCGTC here?
Answer: The sensor-assay potency score (higher = more potent) was -0.459.

Question: For TTCTCTATGAGGATGTGGTCGT, which sensor-assay potency score (higher = more potent) [11] is on record?
Answer: Its sensor-assay potency score (higher = more potent) is 0.0532.

Question: How did the sensor-assay potency score (higher = more potent) [11] turn out when TTGTTCTTTCTCTTCCTCGCCT was run?
Answer: The sensor-assay potency score (higher = more potent) was 0.277.

Question: With AATTTCTTAAGCTTTCTGGGAT as the sequence, how does the sensor-assay potency score (higher = more potent) [10] read?
Answer: The sensor-assay potency score (higher = more potent) was 0.0586.

Question: How did the sensor-assay potency score (higher = more potent) [10] turn out when TTCGGGGCATCTTTCAACGGAC was run?
Answer: The sensor-assay potency score (higher = more potent) was -0.791.

Question: Which sensor-assay potency score (higher = more potent) [10] does the source give for TAAGGCTTTCTCGTCCACCAGG here?
Answer: Its sensor-assay potency score (higher = more potent) is -0.686.

Question: For TTGCAGTGCAAGGAGACGCAGT, which sensor-assay potency score (higher = more potent) [10] is on record?
Answer: The sensor-assay potency score (higher = more potent) was -0.883.

Question: With TTCGTTGAGATTGCAGTGCAAG as the sequence, how does the sensor-assay potency score (higher = more potent) [10] read?
Answer: The sensor-assay potency score (higher = more potent) was -1.27.
